ADAM17 inh: inhibits human ADAM17; P78536; recombinant ADAM17, EDANS/DABCYL FRET peptide cleavage; inhibition, % at 6.95 µM; actives 0.83% (n = 370,000); AID 720648;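 active = inhibition above the mean of compounds lying between control limits plus 3 SD, set per campaign, cut at about 8.5% in these data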;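 also: 0% = DMSO-only wells as the low control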
ADAM10 inh: ADAM10 inhibition, QFRET primary screen. inhibition, % at 7 µM. actives 0.62% (n = 370,000). AID 720582. recombinant ADAM10, EDANS/DABCYL FRET peptide cleavage, 3 h. O14672;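 active = inhibition above a per-campaign cutoff equal to the mean of compounds falling between control-based bounds plus 3 SD, cut at about 20% in these data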;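 also: 0% = DMSO wells while the 100% control is not disclosed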
Target sequence (O14672 214-748 limits assumed): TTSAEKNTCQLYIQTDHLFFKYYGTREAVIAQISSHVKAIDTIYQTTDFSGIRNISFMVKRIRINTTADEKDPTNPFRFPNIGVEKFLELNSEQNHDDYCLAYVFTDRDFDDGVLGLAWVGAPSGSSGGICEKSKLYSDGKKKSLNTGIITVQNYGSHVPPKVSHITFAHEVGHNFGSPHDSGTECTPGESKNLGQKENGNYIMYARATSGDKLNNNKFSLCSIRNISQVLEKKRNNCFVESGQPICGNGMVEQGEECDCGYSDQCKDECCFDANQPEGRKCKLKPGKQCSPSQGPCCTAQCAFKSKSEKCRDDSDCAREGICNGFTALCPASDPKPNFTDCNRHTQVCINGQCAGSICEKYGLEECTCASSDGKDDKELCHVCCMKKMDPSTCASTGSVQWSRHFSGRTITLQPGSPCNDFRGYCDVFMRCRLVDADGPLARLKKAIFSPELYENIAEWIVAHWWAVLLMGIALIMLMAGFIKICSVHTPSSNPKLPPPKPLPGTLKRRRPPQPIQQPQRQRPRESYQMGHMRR
PLCb3 inh: inhibitors of human phospholipase C beta3 | Purified PLC-beta3, fluorogenic substrate, fluorescence | inhibition, % at 12.2 µM | actives 0.18% (n = 370,000); in the data active = inhibition above about 11%;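 also: 0% = median of compound wells on plate and 100% = full blocker control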
PLC-gamma1 inh: inhibitors of human phospholipase C gamma1 | actives 0.84% (n = 370,000) | purified PLC-gamma1, fluorogenic substrate, fluorescence | P19174 | inhibition, % at 12.2 µM; in the data active = inhibition above about 9.5%
proKLK7 act: activators of human kallikrein-7 zymogen; activation, % at 7 µM; P49862; AID 652039; purified proKLK7, EDANS-DABCYL substrate fluorescence; 100% is mature enzyme control, 0% vehicle; actives 0.9% (n = 370,000);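 active = activation above the mean of all tested compounds plus 3 SD, computed per campaign excluding outliers beyond control limits, cut at about 13% in these data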
ADAM10 confirm: confirmation of inhibitors of human ADAM10; shares compounds with ADAM10 inh; ADAM10 QFRET peptide cleavage, EDANS fluorescence; inhibition, % at 6.95 µM; actives 1% (n = 2,100); AID 743208;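 active = inhibition above about 20% chosen separately for each screening run, limit read from the data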;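 also: 0% = DMSO wells and 100% = marimastat wells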
ADAM17 counter: counter-screen for ADAM10 exosite inhibitors: inhibitors of human ADAM17 | shares compounds with ADAM10 inh | ADAM17 QFRET peptide cleavage, EDANS fluorescence | inhibition, % at 6.95 µM | actives 0.5% (n = 2,100);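 active = mean triplicate inhibition above the solvent-only control wells' mean plus 3 SD, cut at about 12% in these data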;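 also: 0% = DMSO wells and 100% = marimastat wells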
* hit, by the source's call; . = no result given; ! = not confirmed by another sample. Rows were chosen to be rich in hits. Some 2.9% of all compounds tested hit in one or more screens of this group.

SMILES	ADAM17 inh	ADAM10 inh	PLCb3 inh	PLC-gamma1 inh	proKLK7 act	ADAM10 confirm	ADAM17 counter
CC(C)(C)C1CCc2onc(C(=O)NCc3ccc(F)cc3)c2C1 (stereo not drawn)	4.0	21.1*	-4.8	5.0	0.0	4.1	1.2
C=CCOC(=O)C1=C(C)NC(SCC(=O)N(CC)CC)=C(C#N)C1c1ccccc1 (stereo not drawn)	7.2	-17.0	-19.2	-13.6	-0.2	.	.
O=C(Nc1ccc(OCC(F)(F)C(F)F)c(C(F)(F)F)c1)c1ccc(Cl)cc1	4.5	24.6*	-1.3	2.4	0.5	10.4	3.3
COc1ccc(Cl)cc1NC(=O)CN(C)C(=O)CN1C(=O)NC(C)(c2ccc3ccccc3c2)C1=O (stereo not drawn)	4.9	27.3*	1.3	5.1	0.3	2.2	0.0
O=C(NCc1ccc(F)cc1)c1ccc(S(=O)(=O)Nc2cccc(C(F)(F)F)c2)cc1	8.3	26.6*	0.5	-2.4	0.3	-1.1	-0.3
COc1ccccc1-c1coc2cc(OC(=O)N3CCOCC3)ccc2c1=O	-4.1	-8.0	-6.9	-0.3	0.5	.	.
COc1ccc(C2(c3ccc(OC)cc3)NC(=O)N(CC(=O)Nc3ccc(OC(F)F)cc3)C2=O)cc1	5.7	31.4*	-5.9	3.7	-0.6	9.1	2.2
Cc1cc(C)cc(NC(=O)NCCCN2CCN(c3ccc(F)cc3)CC2)c1	2.7	2.9	3.5	2.3	0.7	.	.
CC(C)C(=O)N(c1ccc2oc(=O)sc2c1)S(=O)(=O)c1cccs1	2.7	22.4*	2.9	4.6	-0.6	5.0	0.2
CC(=O)c1cccc(NC(=O)c2ccc3c(c2)CCN3S(=O)(=O)c2ccccc2)c1	4.9	23.1*	-8.7	1.2	0.1	4.2	1.7
COc1ccc(CN2C(=O)COc3ccccc3C2c2nnnn2C2CCCCC2)cc1 (stereo not drawn)	-5.1	-2.7	-2.8	-1.2	0.1	.	.
COc1ccc(Cl)cc1NC(=O)CN(C)C(=O)c1sc2ccccc2c1Cl	6.6	23.5*	-2.1	6.9	-0.7	9.0	2.7
COc1ccc(OC)c(-c2cc(C3CCN(c4ncccc4[N+](=O)[O-])CC3)[nH]n2)c1	8.5	23.7*	2.6	5.4	0.5	3.4	1.3
O=C(O)CCCN1C(=O)C2C3CCC(O3)C2C1=O (stereo not drawn)	0.1	10.5	3.4	5.4	0.1	.	.
O=C(NCCN1CCC(Cc2ccccc2)CC1)C1CCCN(S(=O)(=O)c2cccs2)C1 (stereo not drawn)	-1.5	-3.5	0.2	-0.7	0.3	.	.
O=[N+]([O-])c1cc(CN2CCN(c3ccccc3)CC2)c(O)c2ncccc12	6.2	20.4*	2.8	3.8	0.0	5.8	0.9
Cc1cc(S(=O)(=O)N(Cc2ccc(C(C)C)cc2)CC2CCCO2)ccc1-n1cnnn1 (stereo not drawn)	5.0	23.8*	7.5	0.0	-0.2	5.2	1.2
CC(C)(C)OC(=O)N1CCC(C(=O)Nc2cccc(C(=O)NC3CC3)c2)CC1	2.2	-9.1	0.4	0.0	-0.1	.	.
OC[C@@H]1CN(Cc2ccccc2)C[C@H](n2cnc3c(NCc4ccc(F)cc4)ncnc32)O1	-6.7	-29.9	-39.9	-30.1	3.6	.	.
C[C@@H]1CN([C@H](C)CO)S(=O)(=O)c2ccc(Br)cc2O[C@H]1CN(C)C(=O)C1CCCCC1	1.1	-13.9	-0.7	-0.6	-0.3	.	.
CC(=O)NC(c1ccc(F)c(F)c1)c1nc(-c2cccc(C(C)C)c2)cs1 (stereo not drawn)	7.0	20.0*	0.2	0.8	0.3	3.4	1.7
O=[N+]([O-])c1cccc(C2NCC(c3ccccc3Cl)c3c2[nH]c2ccccc32)c1 (stereo not drawn)	5.4	21.3*	-5.8	-0.1	0.3	5.5	3.0
O=C(CSc1nc(=O)n(CCCN2CCOCC2)c2c1CCC2)Nc1ccccc1F	-1.1	79.9*	-4.8	-4.3	0.8	0.5	0.1
CCOc1ccc(-n2c(SCc3ccc(C#N)cc3)nnc2-c2ccco2)cc1	-0.4	-9.6	-4.2	0.2	0.5	.	.
Nc1[nH]c(C(=O)c2ccccc2)c(-c2ccccn2)c1C(=O)c1c[nH]c2ccc(F)cc12	-1.1	-5.7	-48.0	-38.9	-0.6	.	.
SMILES	ADAM17 inh	ADAM10 inh	PLCb3 inh	PLC-gamma1 inh	proKLK7 act	ADAM10 confirm	ADAM17 counter
Cc1ccc(Nc2cc(C)nc3ncnn23)c(C)c1	0.9	-3.4	-1.4	3.6	-0.3	.	.
COc1ccc(N(CC(O)Cn2cnc3ccccc32)S(=O)(=O)c2ccc(C)cc2)cc1 (stereo not drawn)	8.3	21.6*	3.1	5.8	0.5	2.4	-0.3
CC(=O)c1cc(Cl)ccc1OC(=O)c1ccco1	-6.9	3.5	-0.3	0.5	-0.3	.	.
CSc1ccc(S(=O)(=O)Nc2ccc3c4c(cccc24)CC3)cc1	6.6	19.9*	-8.7	-3.9	-0.1	9.8	3.4
Cc1cc2c3c([nH]c2cc1S(=O)(=O)N1CCC2(CC1)OCCO2)CC(C)(C)CC3=O	-1.3	3.3	-7.1	0.0	0.4	.	.
COc1cc(OC)c(C2CC(=O)N3CN(c4ccccc4)CSC3=C2C#N)cc1OC (stereo not drawn)	-0.5	24.4*	-14.1	-8.0	-0.6	2.1	0.7
Cc1ccc(S(=O)(=O)N(CCC(=O)Nc2ccc(OC(F)(F)F)cc2)c2ccccc2)cc1	7.8	20.5*	2.0	1.7	0.8	8.6	2.5
O=C(Nc1cccc(Cl)c1)OCCOC(=O)Nc1cccc(Cl)c1	8.0	20.6*	-1.1	-1.8	0.7	4.5	1.8
CC(CC(=O)O)CC(=O)Nc1cc([N+](=O)[O-])ccc1O (stereo not drawn)	0.6	20.4*	-26.3	1.1	-0.4	3.5	1.0
COc1ccc(CNC(=O)O[C@@H]2C[C@H]3C(=O)N(c4ccccc4)C(=O)[C@H]3[C@@]3(CN(S(=O)(=O)c4ccc(C)cc4)C[C@H]3C)[C@@H]2O)cc1OC	6.0	19.8*	5.0	4.6	-0.1	0.7	0.5
CC(=O)[C@H]1CC[C@H]2[C@@H]3CCC4=CC(=O)CC[C@]4(C)[C@H]3CC[C@]12C	7.4	21.0*!	-1.3	6.7	0.6	4.0	1.5
O=C(NNS(=O)(=O)c1ccccc1)c1csc(-c2cccnc2)n1	0.6	-0.6	-7.0	3.5	-0.3	.	.
Oc1ccccc1C(Nc1nccs1)c1ccc2cccnc2c1O (stereo not drawn)	7.9	19.8*	-16.7	-10.9	0.9	8.2	2.8
CCc1nc(NCc2ccc3c(c2)OCO3)c2oc3ccccc3c2n1	7.8	27.6*	4.2	4.6	0.8	5.8	1.6
COc1ccc2c(c1)CCCN2C(=O)C1CCCN(S(=O)(=O)c2cccc3ccccc23)C1 (stereo not drawn)	3.9	11.7	-1.4	1.8	1.0	.	.
CCC1Sc2ccc(S(=O)(=O)CCC(=O)Nc3c(Cl)cc(OC)cc3OC)cc2NC1=O (stereo not drawn)	6.2	20.5*	-5.6	4.8	0.1	-0.4	-0.2
COC(=O)c1cc2c(c3c4cc(C)ccc4n(S(=O)(=O)c4ccc(OC)cc4)c13)C(=O)N(Cc1ccc(C(F)(F)F)cc1)C2	-2.9	-5.7	-11.0	-3.4	0.7	.	.
